Source: PubChem (several laboratories)
Neddyl block = cullin neddylation inhibition; TR-FRET cullin neddylation, biochemical; inhibition, % at 25 µM; 360,000 tested, 0.58% active; AID 651699; in the data active = inhibition above about 36%
Rin1 Abl inh = human Rin1-Abl interaction inhibition; P00519+Q13671; TR-FRET Rin1/Abl binding, biochemical; inhibition, % at 7.35 µM; 360,000 tested, 0.4% active; in the data active = inhibition above about 5%, passing the limit was not always enough
ATG4B inh = inhibitors of human ATG4B cysteine protease. 340,000 tested, 0.51% active. inhibition, % at 8.33 µM. ATG4B cleavage of LC3-PLA2, NBD-HPC fluorescence, 1 h. Q9Y4P1; in the data active = inhibition above about 40%
SUMO1 PPI mod = modulators of human SUMO1-mediated protein-protein interactions; P63165; SUMO1 binding to a labelled peptide, TR-FRET, 1 h; inhibition, % at 20 µM; 360,000 tested, 0.33% active; in the data active = inhibition above about 37%
* marks the source's active call; other numbers are inactive results; / = not tested or not shown. Shown are actives, neighbours in structure and some others; about 1.7% of the full set was active somewhere.

SMILES | Neddyl block | Rin1 Abl inh | ATG4B inh | SUMO1 PPI mod
CCc1ccc(S(=O)(=O)Nc2cc(SCC(=O)O)c(O)c3ccccc23)cc1 | -23 | 7 | -25 | 45*
O=C(CCN1CCN(c2ccccc2)CC1)N/N=C/c1ccccc1O | 42* | 0 | -3 | -2
COc1cccc(/C=C2/NC(=O)N(CC(=O)Nc3ccc(C)cc3)C2=O)c1OCc1cccc(C(=O)O)c1 | 50* | 1 | 0 | -31
COc1cc(/C=C(\C#N)C(=O)Nc2cccc(C(=O)O)c2)ccc1OCc1ccc(Cl)cc1 | -9 | -2 | 6 | 59*
Cc1ccc(Cl)c(OCC(=O)Nc2ccc(S(=O)(=O)NC3=NCCCCC3)cc2)c1 | -3 | -2 | -3 | 4
O=C(CSc1nncs1)Nc1ccc2[nH]c(=O)[nH]c2c1 | 10 | 2 | -1 | 66*
Cc1ccc(OCc2nnc(SCC(N)=O)n2N)cc1 | 4 | 0 | -7 | 44*
COC(=O)[C@@]12C[C@@H](CC(=O)N3CCCC3)C(=O)N(Cc3cccc4ccccc34)C1=CCC(C)(C)C2 | 2 | / | / | -3
COc1ccc(-c2nc3ccc(C)cn3c2Cc2ccccc2)cc1OC | / | 2 | / | 5
CCN1C(=O)c2cccc3c(S(=O)(=O)NCc4ccccc4)ccc1c23 | 57* | -1 | -2 | -26
CCc1ccc(C2CC3C(CN2S(=O)(=O)c2ccc(C)cc2)C(=O)CC(c2ccc(CC)cc2)N3S(=O)(=O)c2ccc(C)cc2)cc1 (centres undefined) | 3 | / | / | -4
Cc1nc2c(=O)[nH]c(=S)[nH]c2[nH]c1=O | 24 | 8 | 3 | 55*
COCCOC(=O)C1=C(C)NC(C)=C(C(=O)OCCOC)C1/C=C/c1ccccc1OC | 43* | -1 | -6 | 9
CC(CNC(=O)[C@@H](Cc1ccccc1)NC(=O)CC[C@H]1O[C@@H](n2ccc(=O)[nH]c2=O)[C@H](O)[C@@H]1O)c1ccccc1 (some centres undefined) | -6 | 0 | / | -3
C[C@@H]1CN([C@@H](C)CO)S(=O)(=O)c2ccc(/C=C/c3ccccc3)cc2O[C@@H]1CN(C)Cc1ccc(C(=O)O)cc1 | 5 | -1 | / | -9
Cc1ccc(NC(=O)CSc2nc(N)cc(=O)[nH]2)cc1S(=O)(=O)N1CCCCC1 | 1 | 5 | -3 | 39*
Cc1cn(C2CCCCC2)c(=O)n(-c2ccccc2)c1=O | 2 | 0 | 4 | 7
CCOC(=O)c1c(N)n(C2CC(C)(C)NC(C)(C)C2)c2nc3ccccc3nc12 | / | -9 | -17 | -10
O=C(c1cc(C2CCCCN2S(=O)(=O)c2cccs2)on1)N1CCOCC1 (centres undefined) | 7 | 0 | / | 44*
COc1ccc(/C=C/C(=O)NC(=S)NNC(=O)c2cnccn2)cc1 | 59* | 2 | -4 | -14
Cc1ccc(/C=C2/C(=N)N3N=C(CC(=O)N4CCCC4)SC3=NC2=O)o1 | -13 | 1 | 11 | -14
CCn1cc(CNC(=O)CSc2nc(-c3ccc(OC)c(OC)c3)cc(C(F)(F)F)n2)c(C)n1 | / | 0 | -14 | -3
CCCCn1c(=O)nc2n(-c3ccc(C)cc3)c3ccccc3cc-2c1=O | 13 | -1 | -2 | -26
CCOc1cc(/C=C/c2nc3ccccc3s2)ccc1OCC(=O)N1CCOCC1 | 48* | -3 | 16 | -20
CCCC[C@@H]1CNC(=O)C(=O)N1CCCC | 10 | / | / | 49*
SMILES | Neddyl block | Rin1 Abl inh | ATG4B inh | SUMO1 PPI mod
O=C1CCC(=O)c2ccc3c4c(ccc1c24)CC3 | 49* | -7 | -3 | -36
CC1CCCCC1NC(=O)CN1c2cccc3cccc(c23)S1(=O)=O (centres undefined) | 44* | 3 | -5 | -9
O=C(OCC(=O)N1CCCC1)c1cccc(Br)c1 | -2 | 0 | -7 | 67*
CCC(C)NC(=O)c1cn(CCOC)c(=O)c2c1c1ccccc1n2C (centres undefined) | 31 | -3 | 2 | -5
Nc1c(C(=O)NCc2ccc(F)cc2)c2nc3ccccc3nc2n1CCCN1CCOCC1 | / | -6 | -14 | 0
COc1cccc(-c2cc(C(=O)Nc3ccccc3SC)no2)c1 | / | 1 | 14 | 5
Cc1cc(-c2csc(NC(=O)c3ccc(=O)[nH]c3)n2)c(C)n1Cc1ccco1 | 9 | 8.3* | -6 | 78*
CNc1ncnc2c1ncn2[C@H]1CN(Cc2ccc(Cl)cc2)C[C@@H](CO)O1 | -3 | -1 | / | 0
